An excerpt weighted towards active compounds, which were near 2.7% of everything screened.
HSP90 inh – HSP90 inhibitors, primary screen, cell lysate, luminescence; Heat shock protein HSP 90 (rabbit reticulocyte lysate; luciferase refolding); Rabbit reticulocyte lysate, luciferase refolding luminescence, 3 h; inhibition, % at 5.6 µM; 290,000 compounds, 0.91% hits;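 active = inhibition above the screen-wide mean plus 3 SD, computed separately per campaign, cut at about 16% in these data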;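 note: 0% = DMSO wells and 100% = 60 µM geldanamycin wells; inhibitors lower the luminescence because luciferase stays unfolded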
SENP7 block – SENP7 protease inhibitors, primary screen, biochemical, luminescence, uHTS | Sentrin-specific protease 7 (Homo sapiens), Q9BQF6 | recombinant SENP7, Z-RLRGG-aminoluciferin luminescence, 40 min | inhibition, % at 5 µM | 330,000 compounds, 1.5% hits;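 active = inhibition above about 50% at the single test dose, limit read from the data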;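 note: plate controls were DMSO with enzyme for no effect and no enzyme buffer wells for full effect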
Target sequence (Q9BQF6 706-1050 limits assumed): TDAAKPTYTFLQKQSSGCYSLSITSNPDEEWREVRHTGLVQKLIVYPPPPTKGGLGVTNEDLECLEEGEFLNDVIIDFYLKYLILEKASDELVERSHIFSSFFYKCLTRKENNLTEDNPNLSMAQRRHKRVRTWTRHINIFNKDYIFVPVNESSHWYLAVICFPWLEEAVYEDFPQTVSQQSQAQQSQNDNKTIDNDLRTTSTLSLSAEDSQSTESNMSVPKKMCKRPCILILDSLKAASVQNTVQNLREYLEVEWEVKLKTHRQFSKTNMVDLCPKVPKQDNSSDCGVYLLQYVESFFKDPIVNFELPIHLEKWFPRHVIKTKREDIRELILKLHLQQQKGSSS
SENP6 inh – SENP6 protease inhibitors, primary screen, biochemical, luminescence, uHTS; 330,000 compounds, 1.8% hits; Sentrin-specific protease 6 (Homo sapiens), Q9GZR1; Recombinant SENP6 catalytic domain, aminoluciferin luminescence; inhibition, % at 10 µM;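 active = inhibition above about 50% at the single tested dose, limit read from the data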;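 note: plate controls were DMSO wells with enzyme for no effect and DMSO wells lacking enzyme for full effect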
SENP8 block-1 – human SENP8 protease inhibitors, primary screen, biochemical, fluorescence, Nedd8 protein substrate, uHTS. 360,000 compounds, 0.64% hits. inhibition, % at 20 µM. Sentrin-specific protease 8 (Homo sapiens), Q96LD8. recombinant SENP8; in the data active = inhibition mostly above about 40%, no sharp cut-off; inactive = mostly below about 27%
SENP8 block-2 – SENP8 protease inhibitors, primary screen, biochemical, luminescence; inhibition, % at 10 µM; 330,000 compounds, 1.2% hits; purified SENP8, Z-RLRGG-aminoluciferin cleavage; in the data active = inhibition above about 50%
SENP8 conf – SENP8 protease inhibitors, retest, confirmation, biochemical, luminescence, single concentration; shares compounds with SENP7 block; Recombinant SENP8, Z-RLRGG-aminoluciferin luminescence, 60 min; inhibition, % at 12.5 µM; 6,200 compounds, 40% hits; AID 488912, 2010;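 active = mean inhibition across replicates above about 50%, limit read from the data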
SENP6 conf – SENP6 protease inhibitors, confirmation, biochemical, luminescence, single concentration. shares compounds with SENP7 block. recombinant SENP6, Z-RLRGG-aminoluciferin luminescence. inhibition, % at 12.5 µM. 6,200 compounds, 58% hits
SENP7 confirm – SENP7 protease inhibitors, retest, confirmation, biochemical, luminescence, single concentration; shares compounds with SENP7 block; AID 488917, 2010; 6,200 compounds, 69% hits; recombinant SENP7, Z-RLRGG-aminoluciferin luminescence, 40 min; inhibition, % at 12.5 µM
Casp3 select – caspase-3 protease inhibitors, confirmation, selectivity assay for SENP inhibitor project, biochemical, single concentration; shares compounds with SENP7 block; purified caspase-3, Z-DEVD-aminoluciferin luminescence, 60 min; inhibition, % at 12.5 µM; 6,200 compounds, 60% hits;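 active = mean inhibition above about 50%, limit read from the data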;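 note: plate controls were enzyme with DMSO for no effect and wells without caspase-3 for full effect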
Luc interf – luminescence interference (SENP counter-screen). shares compounds with SENP7 block. Pre-incubated SENP8/Z-RLRGG-aminoluciferin, luciferase luminescence interference. inhibition, % at 12.5 µM. 6,200 compounds, 39% hits;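 active = mean inhibition above about 50% when retested at one dose, limit read from the data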;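 note: plate controls were DMSO wells with completed reaction for no effect and substrate without enzyme for full effect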
* hit, by the source's call; · = no result shown.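 Rule for the calls, unless noted: active = mean inhibition above about 50% in the one-dose retest (limit read from the data); inactive = the rest.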

SMILES	HSP90 inh	SENP7 block	SENP6 inh	SENP8 block-1	SENP8 block-2	SENP8 conf	SENP6 conf	SENP7 confirm	Casp3 select	Luc interf
Cc1nc(NS(=O)(=O)c2ccccc2)sc1C(C)(C)C	4	1	-19	20	0	·	·	·	·	·
CC1=CC(=O)c2ccccc2C1=O	4	3	1	-251	16	·	·	·	·	·
O=c1oc(C2(O)CCCCC2)cc2ccccc12	·	-6	-16	9	-3	·	·	·	·	·
O=C(Nc1nnc(-c2ccco2)s1)c1ccccc1	14	0	68*	-236	50	16	54*	85*	77*	28
Nc1nc(-c2nc3ccccc3[nH]2)cs1	3	28	52*	-30	6	46	42	72*	78*	58*
O=C(N/N=C/c1sc2ccccc2c1O)c1ccccc1	5	3	40	-54	2	·	·	·	·	·
Cc1cc(C2=NNC(=NC3CCCCC3)SC2)c(C)n1-c1c(C)n(C)n(-c2ccccc2)c1=O	-4	-2	-1	15	-1	·	·	·	·	·
COc1ccc(/C(C)=N/OCC(=O)Nc2nc3ccccc3s2)cc1OC	-7	30	53*	0	36	40	34	64*	21	34
FC(F)(F)c1cc(Cl)c2nc(-c3ccccc3)c(Cc3ccsc3)n2c1	·	·	·	-171	·	·	·	·	·	·
CC(=O)/C(N=Nc1ccc(C(=O)O)cc1)=C(\C)O	-2	67*	76*	26	44	58*	58*	87*	92*	73*
Cc1ccc(/C=N/Nc2ccccn2)s1	-1	5	17	-20	6	·	·	·	·	·
COc1ccc(NC(=O)Nc2ccccc2C(N)=O)cc1OC	-2	36	-22	11	7	·	·	·	·	·
Cc1ccc(Sc2ncccc2N)cc1	·	25	67*	-32	20	-25	-16	-12	-10	-4
COc1ccc(C(=O)Nc2nnc(C(F)(F)F)s2)cc1	-2	19	61*	-32	16	33	31	64*	64*	27
Cc1oc2ccc(OCc3ccc(Cl)cc3)cc2c1C(=O)O	4	-1	78*	13	59*	79*	80*	93*	66*	60*
COc1ccc(/C(C)=N/Nc2nncc3ccccc23)cc1	0	75*	46	23	46	2	6	10	18	-4
CCn1nccc1C(=O)Nc1ccc(C)c(C)c1	-5	82*	70*	10	65*	69*	64*	91*	84*	75*
N/C(=N\N=C\c1cccc(O)c1)c1nonc1N	29*	97*	95*	18	95*	97*	99*	102*	98*	94*
COCCn1c(C)cc(C(=O)COC(=O)Cc2n[nH]c(=O)c3ccccc23)c1C	·	-9	6	-3	-11	·	·	·	·	·
N#Cc1cc(N)ccc1Sc1ccc(Cl)cc1	-4	-6	-1	-453	-4	·	·	·	·	·
COc1ccc(C(=O)Nc2ccccc2C(=O)O)cc1Cl	2	92*	97*	14	94*	96*	97*	101*	95*	96*

Bioassay records deposited in PubChem BioAssay by several laboratories.
